Screening results from PubChem.
FEN1 inhibitor = human FEN1 inhibition | P39748 | Recombinant FEN1 flap cleavage, fluorescence, 15 min | Potency, µM (series often up to 114 µM), hits mostly inhibitors | 0.35% of 390,000 active; also: nearly all actives have a fitted effect of over 65% in size
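In this screen, 50 nM flap DNA substrate was added to 10 nM FEN1 pretreated with compound for 15 min at room temperature; cleavage was followed with reads at 0 and 15 min, and Hill fitting gave concentration–response parameters.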
Pol beta inh = DNA polymerase beta (human) inhibition | P06746 | Potency, µM (highest dose often 114 µM), most hits filed as inhibitors | 1.3% of 340,000 active | Pol beta primer extension/strand displacement, fluorescence kinetic
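Pol beta (10 nM) was preincubated with compound for 15 min at room temperature. The reaction was then started with 50 nM substrate and read immediately and after a further 10 min at room temperature.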
Pol eta inh-1 = inhibitors of human DNA polymerase eta; AID 588591; recombinant Pol eta, fluorescent DNA replication assay; Q9Y253; 1.2% of 390,000 active; Potency, µM (series often up to 114 µM), hits mostly inhibitors
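Pol eta at 10 nM preincubated with compounds 15 min at room temperature; reaction started with fluorescent substrate (50 nM final) and read kinetically at 0 and 10 min.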
Pol kappa inh-1 = inhibitors of human DNA polymerase kappa; 0.53% of 400,000 active; purified Pol kappa, fluorescent DNA synthesis assay, 10 min; AID 588579; Potency, µM (top dose mostly 107 µM), actives largely listed as inhibitors
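Activity was followed as the change in fluorescence between reads at 0 and 10 min after starting the reaction with 50 nM substrate. Beforehand, 10 nM polymerase had been preincubated with compound for 15 min at room temperature.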
Pol iota inh = DNA polymerase iota (human) inhibition; 1% of 390,000 active; Potency, µM (titrated, usually from 115 µM), actives largely listed as inhibitors; Pol iota fluorescent replication assay, 10 min; AID 588590; Q9UNA4
Target sequence (Q9UNA4 whole entry, looked up): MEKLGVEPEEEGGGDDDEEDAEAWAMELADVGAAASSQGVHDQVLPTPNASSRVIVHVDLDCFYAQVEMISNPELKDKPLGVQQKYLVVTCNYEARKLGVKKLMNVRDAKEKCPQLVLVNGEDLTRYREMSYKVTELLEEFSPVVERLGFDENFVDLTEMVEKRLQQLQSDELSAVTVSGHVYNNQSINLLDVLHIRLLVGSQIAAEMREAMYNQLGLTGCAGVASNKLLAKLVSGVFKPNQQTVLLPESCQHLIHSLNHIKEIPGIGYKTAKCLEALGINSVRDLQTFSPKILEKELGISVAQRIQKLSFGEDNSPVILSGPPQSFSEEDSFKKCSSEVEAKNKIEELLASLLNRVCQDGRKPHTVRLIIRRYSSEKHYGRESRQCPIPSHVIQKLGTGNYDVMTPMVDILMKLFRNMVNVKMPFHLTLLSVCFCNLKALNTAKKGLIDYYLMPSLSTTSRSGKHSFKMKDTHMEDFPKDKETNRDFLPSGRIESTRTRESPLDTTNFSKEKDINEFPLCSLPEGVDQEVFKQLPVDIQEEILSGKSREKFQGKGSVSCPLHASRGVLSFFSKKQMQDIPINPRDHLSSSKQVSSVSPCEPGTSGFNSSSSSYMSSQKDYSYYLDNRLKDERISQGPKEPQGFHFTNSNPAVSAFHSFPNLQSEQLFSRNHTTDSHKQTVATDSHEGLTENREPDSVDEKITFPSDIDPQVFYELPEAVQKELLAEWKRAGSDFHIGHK
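Pol iota at 10 nM preincubated 15 min with compounds at room temperature; reaction started with fluorescent substrate, 50 nM final. Fluorescence read kinetically at 0 and 10 min; buffer-only wells as negative control.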
PGK inhibitor = blocks T. brucei phosphoglycerate kinase; P07378; PGK/GAPDH coupled, Kinase-Glo luminescence, 60 min; Potency, µM (series often up to 57.5 µM), most hits filed as inhibitors; 0.043% of 380,000 active; also: nearly all actives have a fitted effect of over 60% in size
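Luminescent ATP detection (Kinase-Glo Plus) follows a 60-minute room-temperature incubation, with wells lacking PGK as controls. Buffer: 100 mM TEA (pH 7.6), 5 mM MgCl2, 0.01% Tween-20. Coupling enzyme GAPDH (100 nM final) supplies unstable 1,3-BPG in-well.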
TbPGK inh = TbPGK inhibition, hit validation; shares compounds with Pol kappa inh-1; TbPGK coupled GAPDH assay, Kinase-Glo luminescence; Potency, µM (highest dose often 57.5 µM), hits mostly inhibitors; 79% of 500 active; AID 686980; also: nearly all actives have a fitted effect of over 65% in size
Pol iota confirm = Human Pol iota inhibitor confirmatory assay; shares compounds with Pol kappa inh-1; Pol iota primer extension, TAMRA/BHQ fluorescence; Potency, µM, most hits filed as inhibitors; 77% of 1,500 active; AID 720496
Pol kappa inh-2 = Pol kappa (human) inhibition, cherry-pick confirmation | shares compounds with Pol eta inh-1 | purified Pol-kappa, fluorescent strand-displacement substrate | Potency, µM, hits mostly inhibitors | 76% of 920 active | AID 720501
Pol eta inh-2 = Pol eta (human) inhibition, cherry-pick confirmation | Potency, µM, hits mostly inhibitors | AID 720502 | shares compounds with Pol eta inh-1 | 64% of 2,600 active | Pol eta primer extension, TAMRA/BHQ fluorescence, 10 min
Numbers stand for hits; . = inactive; ? = inconclusive; / = no result given; [ ] = remark or other dose. Most compounds without a hit are left out; they make up all but 2.4% or so of the library. Calls follow the shape of the dose curve; as a rule, active = well fitted curve in the direction sought with a large enough effect; inconclusive = small, poorly fitted or top-dose-only effect, or another doubt; inactive = no such curve, though single readings can be large; an effect the other way counts as inactive or inconclusive.

SMILES	FEN1 inhibitor	Pol beta inh	Pol eta inh-1	Pol kappa inh-1	Pol iota inh	PGK inhibitor	Pol iota confirm	Pol kappa inh-2	Pol eta inh-2	others
Cc1ccc(S(=O)(=O)Nc2csc(C)c2C(=O)O)cc1	.	8.9µM	18µM	.	?	.	67	/	48
COc1ccc(CCn2c(=S)[nH]c(=O)c3nccnc32)cc1OC	.	/	/	.	.	/	/	/	/
O=C(O)c1cccc(N2C(=O)/C(=C/c3ccc(SCc4ccc(Cl)cc4)o3)SC2=S)c1	?	3.2µM	7.9µM	79µM	?	35µM	34	3.4	19	TbPGK inh=33µM
COc1cccc2[nH]c3ccccc3c(=O)c12	.	.	?	.	.	.	/	/	/
CCCCC/C=C\C/C=C\C/C=C\CCCCCCC(=O)O	/	/	/	.[19.4 µM]	/	/	/	/	/
O=C1C2C3C=CC(C3)C2C(=O)N1/N=C/c1ccc(-c2ccccc2[N+](=O)[O-])o1 (stereo unspecified)	.	.	.	.	.	.	/	/	/
O=S(=O)(O)c1ccc2c(c1)-c1nc-2nc2[nH]c(nc3nc(nc4[nH]c(n1)c1ccc(S(=O)(=O)O)cc41)-c1ccc(S(=O)(=O)O)cc1-3)c1ccc(S(=O)(=O)O)cc21	/	/	/	.	/	/	/	/	/
CCOC(=O)/C=C/c1ccc2c(c1)S(=O)(=O)N(C1CCCC1)[C@H]2CC(=O)OCC	?	/	/	.	.	/	/	/	/
COC1=C(N)C(=O)c2nc(C)ccc2C1=O	?	/	8.9µM	?	18µM	.	24	19	30
O=C(COc1ccc(/C=N/NC(=O)c2ccccc2O)cc1)Nc1ccccc1	.	18µM	?	?	?	?	/	47	/	TbPGK inh=15µM
COc1cc(NC(=O)COCc2cc(-c3ccc(F)cc3)on2)cc(OC)c1OC	.	.	.	.	.	.	/	/	/
Nn1cnnc1N/N=C/c1ccccc1C(F)(F)F	.	.	.	.	?	/	/	/	/
C#C[C@]1(O)CCC2C3CCC4=Cc5oncc5C[C@@]4(C)C3CC[C@@]21C (stereo partly specified)	/	/	/	.	/	/	/	/	/
Cc1nn(C)c2c1c(-c1ccccc1)cc(=O)n2CC(=O)NC(C)c1ccccc1 (stereo unspecified)	.	14µM	25µM	?	?	?	34	17	27
Cn1cnnc1SCC(=O)Nc1ncc([N+](=O)[O-])s1	?	/	2.8µM	71µM	7.9µM	?	19	3.4	15
Cc1cc(=O)n(CC(=O)NC(C)c2ccccc2)c2c1c(C)nn2C (stereo unspecified)	.	32µM	40µM	?	.	?	67	/	85
COc1ccc(CC(=O)Nc2sc3c(c2C(=O)Nc2ccc(C)cc2)CCCCC3)cc1	.	?	?	.	.	.	/	?	?
O=C(O)CCCN1C(=O)/C(=C\c2ccc(-c3nc4ccccc4s3)o2)SC1=S	35.5µM	15.8µM	15.8µM	?	?	?	/	/	33.8	TbPGK inh=?
COc1ccc(CCNC(=O)c2cc3c(=O)n4ccccc4nc3n(Cc3ccco3)c2=N)cc1OC	.	.	?	.	.	.	/	/	/
Cc1nnc(NC(=O)CSCc2cc(=O)c3ccc(C)c(C)c3[nH]2)s1	.	.	.	.	.	.	/	/	/
Cc1ccc(C(=O)O)cc1N1C(=O)c2cccc3c([N+](=O)[O-])ccc(c23)C1=O	?	18µM	10µM	40µM	16µM	.	27	6.7	30
COc1cccc(NC(=O)CN(C)C(=O)c2cc3c(s2)CCC3)c1	.	/	3.5µM	32µM	22µM	.	34	/	76
COc1c(-c2ccc(O)c(O)c2)oc2cc(O)cc(O)c2c1=O	25µM	4.5µM	8.9µM	14µM	?	?	42	/	24
Cc1cccc(-n2c(C)cc(C(=O)C(=O)Nc3ccccc3F)c2C)c1C	.	.	.	.	.	.	/	/	/
